For 5 compounds, composite z-score and z-score results are on record in PubChem BioAssay.

The source made the active and inactive calls.

Assay [1] has as its system Plasmodium falciparum Sir2 (PF13_0152, Sir2A). As to the kind of experiment: Plasmodium falciparum Sir2A binding compounds – biochemical, small-molecule microarray, 635 nm fluorescence, primary screen (AID 1098).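 Also: score merges spot fluorescence intensity with its signal-to-noise ratio.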 To be noted: fluorescence 635 nm, higher = more signal.
Assay [2] can be described thus: probe aDKK1 binding to arrayed compounds – biochemical, biotinylated probe, 635/667 nm fluorescence, primary screen (AID 1099).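 Also: score merges 667nm spot fluorescence with signal to noise across triplicate slides.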 The note with it: small-molecule microarray, higher = more signal.
A short description of assay [3]: probe aCHRDL2 binding to arrayed compounds – biochemical, biotinylated probe, 635/667 nm fluorescence, primary screen (AID 1100). To be noted: small-molecule microarray, higher = more signal.
A short description of assay [4]: change in splice reporter luminescence, either direction, cell-based, HEK293, spliceosome inhibition project, primary screen (AID 1101).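 Also: HEK293 cells carrying a splicing-competent luciferase reporter gene; test concentration not given here.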 The note with it: HEK293 splicing luciferase reporter, 24 h, higher = more signal, called active from +8 up or from −8 down.
Assay [5] concerns the target Fibroblast growth factor 10 (Homo sapiens) (UniProt O15520). Description: compounds binding fibroblast growth factor 10 – biochemical, small-molecule microarray, 635 nm fluorescence, primary screen (AID 1102). The note with it: FGF10 binding, fluorescence 635 nm, higher = more signal.
Assay [6] concerns glycogen synthase kinase-3 (GSK3A per assay name; protocol says GSK3B). As to the kind of experiment: compounds binding glycogen synthase kinase-3 – biochemical, small-molecule microarray, 635 nm fluorescence, GSK3A, primary screen (AID 1103). Also: the record names both GSK3A and GSK3B. To be noted: fluorescence 635 nm, higher = more signal.
The target in assay [7] is Epidermal growth factor receptor (Homo sapiens) (UniProt P00533). As to the kind of experiment: compounds binding epidermal growth factor receptor – biochemical, small-molecule microarray, 635 nm fluorescence, primary screen (AID 1104).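 Also: score merges 667 nm emission intensity with spot signal to noise over triplicate slides.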 The note with it: EGFR binding, higher = more signal.
The target in assay [8] is Follistatin-related protein 3 (Homo sapiens) (UniProt O95633). Description: compounds binding follistatin-related protein 3 – biochemical, small-molecule microarray, 635 nm fluorescence, primary screen (AID 1105).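 Also: score merges emission near 667 nm and signal to noise per printed spot across three slides.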 To be noted: FSTL3 binding, higher = more signal.
The target of assay [9] is Dickkopf-related protein 1 (Homo sapiens) (UniProt O94907). As to the kind of experiment: small molecules binding DKK1 protein – biochemical, small-molecule microarray, 635 nm fluorescence scan, primary screen (AID 1106).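 Also: score merges emission near 667 nm with signal to noise over three replicate slides.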 To be noted: higher = more signal.
Assay [10] concerns Inhibin beta A chain (activin A). Description: small molecules binding activin A – biochemical, small-molecule microarray, 635 nm fluorescence scan, primary screen (AID 1107).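 Also: mouse activin A protein probed at 4.33 µg/mL on printed slides; score merges bound-protein fluorescence near 667 nm with spot signal-to-noise.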 The note with it: INHBA, higher = more signal.
The test system of assay [11] is Human papillomavirus type 1a protein E7 (residues 44-93). As to the kind of experiment: small molecules binding HPV E7 44-93 – biochemical, small-molecule microarray, residues 44-93, 635 nm fluorescence, primary screen (AID 1108).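 Also: E7 fragment applied at 1 µg/mL in TBST for 1 h at 4 C; score combines spot fluorescence with its signal to noise ratio.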 The note with it: fluorescence 635 nm, higher = more signal.
The nature of assay [12]: hepatitis C replication reporter changes, two-sided – Huh7 cells, luciferase reporter, HCV replication inhibitor project, primary screen (AID 1109).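 Also: huh7 hepatoma cells harbouring a luciferase neomycin HCV replicon reporter; luciferase luminescence as measure of HCV replicon replication; test concentration not given here.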 The note with it: Huh7 HCV replicon luciferase reporter, 48 h; higher = more signal.
Assay [13] addresses Left-right determination factor 2 (Homo sapiens) (UniProt O00292). Description: small molecules binding LEFTY2 protein – biochemical, small-molecule microarray, 635 nm fluorescence scan, primary screen (AID 1110). The note with it: higher = more signal.
Assay [14] has as its target Calmodulin-1 (Homo sapiens) (UniProt P0DP23). Description: small molecules binding calmodulin-1 with EGTA – biochemical, small-molecule microarray, Cy5-labelled CALM1, profiling panel (AID 1111).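 Also: labelled calmodulin applied in Tris saline Tween buffer holding calcium plus EGTA and DTT.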 To be noted: Cy5-CALM1 binding fluorescence, higher = more signal.
Assay [15] has the same target. Description: small molecules binding Ca-loaded calmodulin-1 – biochemical, small-molecule microarray, Cy5-labelled CALM1, plus calcium, artefact control for SMM control-protein annotation, profiling panel (AID 1112).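 Also: score merges spot fluorescence with signal to noise from triplicate slides.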 The note with it: Cy5-CALM1 binding fluorescence, higher = more signal.
Assay [16] can be described thus: probe aWnt5a binding to arrayed compounds – biochemical, biotinylated probe, 635/667 nm fluorescence, primary screen (AID 1113).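 Also: score merges 667 nm fluorescence intensity with signal-to-noise per printed feature.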 To be noted: small-molecule microarray, higher = more signal.
Assay [17] can be described thus: probe aShh binding to arrayed compounds – biochemical, biotinylated probe, 635/667 nm fluorescence, primary screen (AID 1114).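 Also: probe is biotin-labelled aShh protein from a stem cell growth factor screen; measures binding of labelled protein to compounds printed on the slide; score merges feature fluorescence at 667 nm with signal-to-noise.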 The note with it: small-molecule microarray, higher = more signal.
The nature of assay [18]: probe aNog binding to arrayed compounds – biochemical, biotinylated probe, 635/667 nm fluorescence, primary screen (AID 1115).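 Also: probe is biotinylated aNog protein used at 0.15 µg/mL for 1 h at 4 C; z-score combines 667 nm fluorescence of each spot with its signal to noise.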 The note with it: small-molecule microarray, higher = more signal.
Assay [19] concerns the target Torsin-1A-interacting protein 1 (Homo sapiens) (UniProt Q5JTV8). Description: compound microarray binding of lysate hLAP1 – cell lysate, small-molecule microarray, COS7 lysate, 635/667 nm fluorescence, primary screen (AID 1116). To be noted: 635 nm fluorescence, higher = more signal.
Assay [20] concerns the target Alpha-bungarotoxin (Bungarus multicinctus) (UniProt P60615). Description: compounds binding labelled alpha-BTX control protein – biochemical, small-molecule microarray, Alexa647 label, 635/667 nm fluorescence, artefact control for SMM control protein annotation, profiling panel (AID 1117). The note with it: alpha-BTX-A647 binding fluorescence, higher = more signal.

Chain of Alpha-bungarotoxin (Bungarus multicinctus) (P60615 whole entry, looked up): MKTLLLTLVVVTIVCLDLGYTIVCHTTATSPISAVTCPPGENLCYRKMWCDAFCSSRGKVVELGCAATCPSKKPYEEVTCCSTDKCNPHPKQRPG
Chain of Epidermal growth factor receptor (Homo sapiens) (P00533 whole entry, looked up): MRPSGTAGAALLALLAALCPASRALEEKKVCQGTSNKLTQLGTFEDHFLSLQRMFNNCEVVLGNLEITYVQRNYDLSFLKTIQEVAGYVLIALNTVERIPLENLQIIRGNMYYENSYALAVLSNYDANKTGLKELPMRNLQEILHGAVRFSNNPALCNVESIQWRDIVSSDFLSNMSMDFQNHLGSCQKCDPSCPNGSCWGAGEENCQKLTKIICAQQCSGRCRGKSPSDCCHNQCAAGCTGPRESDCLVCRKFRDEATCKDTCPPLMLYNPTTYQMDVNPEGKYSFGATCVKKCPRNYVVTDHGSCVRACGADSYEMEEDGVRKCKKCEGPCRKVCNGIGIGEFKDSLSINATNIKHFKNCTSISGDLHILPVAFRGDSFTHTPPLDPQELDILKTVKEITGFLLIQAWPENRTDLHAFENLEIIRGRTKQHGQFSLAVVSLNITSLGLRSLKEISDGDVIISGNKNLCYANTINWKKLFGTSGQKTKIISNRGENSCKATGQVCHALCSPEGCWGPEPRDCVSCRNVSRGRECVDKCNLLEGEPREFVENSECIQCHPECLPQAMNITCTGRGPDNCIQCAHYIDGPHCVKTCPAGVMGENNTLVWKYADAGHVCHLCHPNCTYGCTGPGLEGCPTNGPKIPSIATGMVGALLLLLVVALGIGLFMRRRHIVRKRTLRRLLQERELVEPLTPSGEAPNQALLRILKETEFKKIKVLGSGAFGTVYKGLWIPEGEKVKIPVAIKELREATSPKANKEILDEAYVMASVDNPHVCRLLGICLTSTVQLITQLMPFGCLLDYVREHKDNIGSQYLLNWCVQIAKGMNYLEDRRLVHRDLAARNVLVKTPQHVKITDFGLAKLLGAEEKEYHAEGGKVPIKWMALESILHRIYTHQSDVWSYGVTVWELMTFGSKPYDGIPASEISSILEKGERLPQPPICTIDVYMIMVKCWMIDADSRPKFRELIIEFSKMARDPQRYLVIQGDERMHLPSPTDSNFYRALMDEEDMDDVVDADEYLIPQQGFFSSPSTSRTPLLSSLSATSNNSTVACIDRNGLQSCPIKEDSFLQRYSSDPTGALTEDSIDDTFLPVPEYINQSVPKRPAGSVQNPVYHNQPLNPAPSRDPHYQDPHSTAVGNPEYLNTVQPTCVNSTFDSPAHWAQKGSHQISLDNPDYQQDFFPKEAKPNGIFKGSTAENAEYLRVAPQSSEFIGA
Chain of Torsin-1A-interacting protein 1 (Homo sapiens) (Q5JTV8 whole entry, looked up): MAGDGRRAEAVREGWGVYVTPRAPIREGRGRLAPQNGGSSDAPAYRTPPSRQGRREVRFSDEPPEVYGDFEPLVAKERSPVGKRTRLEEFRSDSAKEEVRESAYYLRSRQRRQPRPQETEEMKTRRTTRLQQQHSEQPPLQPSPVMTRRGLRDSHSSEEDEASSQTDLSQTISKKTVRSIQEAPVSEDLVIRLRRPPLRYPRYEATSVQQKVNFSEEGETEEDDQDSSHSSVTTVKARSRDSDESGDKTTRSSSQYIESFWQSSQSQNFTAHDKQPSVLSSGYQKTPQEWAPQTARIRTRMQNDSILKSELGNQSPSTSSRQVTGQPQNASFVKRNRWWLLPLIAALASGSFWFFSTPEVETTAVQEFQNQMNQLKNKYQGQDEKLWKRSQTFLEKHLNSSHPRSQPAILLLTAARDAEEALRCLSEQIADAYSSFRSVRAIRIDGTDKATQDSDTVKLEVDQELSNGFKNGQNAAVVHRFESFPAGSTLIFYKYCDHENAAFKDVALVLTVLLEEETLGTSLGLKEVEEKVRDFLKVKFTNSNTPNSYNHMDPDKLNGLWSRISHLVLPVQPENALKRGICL
Chain of Dickkopf-related protein 1 (Homo sapiens) (O94907 whole entry, looked up): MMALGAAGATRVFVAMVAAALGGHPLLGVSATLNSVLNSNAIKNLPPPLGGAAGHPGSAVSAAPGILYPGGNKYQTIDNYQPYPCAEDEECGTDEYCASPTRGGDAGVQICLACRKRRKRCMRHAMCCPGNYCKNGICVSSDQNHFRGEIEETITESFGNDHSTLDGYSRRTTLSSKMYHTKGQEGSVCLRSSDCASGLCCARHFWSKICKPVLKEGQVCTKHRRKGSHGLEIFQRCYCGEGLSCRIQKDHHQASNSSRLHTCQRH
Chain of Left-right determination factor 2 (Homo sapiens) (O00292 whole entry, looked up): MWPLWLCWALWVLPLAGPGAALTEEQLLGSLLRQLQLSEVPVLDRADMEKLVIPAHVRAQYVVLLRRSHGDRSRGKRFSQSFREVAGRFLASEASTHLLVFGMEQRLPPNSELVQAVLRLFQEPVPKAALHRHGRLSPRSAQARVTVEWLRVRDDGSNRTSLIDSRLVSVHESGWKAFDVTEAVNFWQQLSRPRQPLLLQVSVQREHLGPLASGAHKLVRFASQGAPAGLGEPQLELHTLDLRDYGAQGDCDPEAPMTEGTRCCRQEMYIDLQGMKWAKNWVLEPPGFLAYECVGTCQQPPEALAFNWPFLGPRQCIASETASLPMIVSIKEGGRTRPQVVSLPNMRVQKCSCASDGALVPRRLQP
Chain of Follistatin-related protein 3 (Homo sapiens) (O95633 whole entry, looked up): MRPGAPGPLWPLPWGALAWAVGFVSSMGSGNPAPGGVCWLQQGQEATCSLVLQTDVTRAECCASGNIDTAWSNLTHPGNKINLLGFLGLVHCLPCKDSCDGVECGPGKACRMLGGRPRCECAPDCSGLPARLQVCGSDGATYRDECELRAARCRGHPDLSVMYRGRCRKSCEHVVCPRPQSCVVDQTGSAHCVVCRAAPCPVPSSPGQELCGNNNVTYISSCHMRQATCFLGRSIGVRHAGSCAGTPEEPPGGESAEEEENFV
Chain of Fibroblast growth factor 10 (Homo sapiens) (O15520 whole entry, looked up): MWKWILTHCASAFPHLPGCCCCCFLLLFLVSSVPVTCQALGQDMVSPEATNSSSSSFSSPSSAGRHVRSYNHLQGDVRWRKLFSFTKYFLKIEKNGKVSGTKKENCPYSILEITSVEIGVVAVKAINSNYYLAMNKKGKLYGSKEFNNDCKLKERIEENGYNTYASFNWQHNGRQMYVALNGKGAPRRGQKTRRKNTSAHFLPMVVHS

As to `COC(=O)[C@@]1(Cc2ccc(F)cc2)[C@H]2c3cc(C(=O)N(C)C)n(Cc4cc(F)cc5c4OCOC5)c3C[C@H]2CN1C(=O)c1ccccc1`, the composite z-score was found to be 0.743 in [1]; 1.25 in assay [2]; 1.25 in assay [3]; 0.87 in [5]; 0.427 in assay [6]; 0.105 in assay [7]. Moreover, the composite z-score in assay [8] is 0.913; in assay [9] it was -0.171; in [10], 0.677; in assay [11], 1.41; in [13] it was 0.011; in assay [14] it was 1.68. The composite z-score is 0.0074 in assay [15]; -0.001 in assay [16]; 0.0856 in assay [17]; 0.468 in [18]; 0.822 in [19]; 1.04 in [20]. The z-score in assay [4] is -1.26 (inactive); in assay [12] it was -1.81.
Regarding `CCOC(=O)C1=CC[C@@H](c2cccc(Cl)c2)N(S(=O)(=O)c2ccc(C)cc2)C1`, the composite z-score is 0.925 in assay [1]; 0.419 in assay [2]; 0.877 in [3]; 0.674 in assay [5]; 0.0076 in [6]; 0.101 in [7]. In addition, the composite z-score in assay [8] is -0.0034; in assay [9] it was 0.0677; in [10] it was 0.539; in assay [11] it was 0.412; in [13] it was -0.326; in [14] it was 1.06. Moreover, the composite z-score in assay [15] is 0.573; in [16], -0.232; in assay [17], -0.0035; in assay [18], 0.424; in [19], 2.68; in assay [20], 0.703. The results for the z-score in assay [4] and in assay [12] were -2.03 (inactive) and -1.76, respectively.
For the compound `COc1cc2c(cc1O)C(C)N(Cc1ccc([N+](=O)[O-])o1)CC2` (stereo not given), the composite z-score in [1] is 1.38; in [2], 0.749; in assay [3], 0.879; in [5] it was 0.675; in assay [6] it was 0.899; in assay [7] it was -0.459. Also, the composite z-score in [8] was 0.574; in assay [9] it was -0.0673; in [10], 1.31; in assay [11], 1.28; in assay [13] it was 0.0215; in [14], 2.21. Moreover, the composite z-score in [15] is 1.21; in assay [16], 0.138; in [17], -0.153; in assay [18], -0.335; in assay [19], 0.961; in [20], 1.95. In addition, the z-score in [4] is 0.286 (inactive); in [12], -0.616.
As to `C=C(COC)C(=O)CC[C@@H](OC(=O)c1cccnc1)c1ccc(OCCO)cc1`, the composite z-score in assay [1] was found to be 0.872; in assay [2], 0.131; in [3], 0.423; in assay [5], 1.55; in assay [6], 0.328; in assay [7] it was 0.338. Also, the composite z-score in [8] is 0.847; in assay [9], 0.922; in assay [10] it was 1.26; in [11], 0.757; in assay [13], 0.659; in assay [14], -0.299. Further, the composite z-score was -0.804 in assay [15]; -0.0944 in [16]; -0.237 in assay [17]; 0.678 in assay [18]; 0.975 in [19]; 0.661 in [20]. Also, the z-score in [4] was -0.853 (inactive); in assay [12], -2.9.
On to `COc1ccc(C#Cc2ccc3c(c2)[C@]2(C(=O)N3)[C@H](c3ccc(O)cc3)N3[C@H](c4ccccc4)[C@H](c4ccccc4)OC(=O)[C@H]3[C@@H]2C(=O)O)cc1`, for which the composite z-score was 1.04 in assay [1]; -0.901 in assay [2]; -0.596 in assay [3]; 0.368 in [5]; 0.74 in [6]; -0.209 in assay [7]. Further, the composite z-score in assay [8] is -0.114; in assay [9], -0.474; in [10], 0.326; in assay [11], 1.19; in assay [13], -0.172; in [14], 0.69. Also, the composite z-score in [15] is 0.805; in assay [16], 0.0293; in assay [17] it was -0.315; in assay [18] it was 1.49; in [19], 0.684; in [20], -0.0251. Moreover, the z-score was -0.518 (inactive) in [4] and -0.327 in [12].
